Results: PubChem BioAssay (NCI)
This is part of a sample that, as a whole, favours compounds with a hit. Of some 79,000 tested, about 15% had one in any assay. Active and inactive are the calls of the source. Cut-off read from the data, not from the text of the source: active = growth inhibition above about 70%; inactive = the rest.

Legend:
[1] = NCI Yeast Anticancer Drug Screen. Data for the rad52 strain (AID 147);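 note: 0% = growth of vehicle-treated control cultures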; details: S. cerevisiae rad52 mutant growth inhibition, hits give high values
How it was run: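 The repair-mutant yeast strain was incubated with compounds, then growth was read and inhibition derived relative to vehicle.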

[2] = NCI Yeast Anticancer Drug Screen. Data for the wt1 strain (AID 149);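 note: 0% = growth of vehicle-treated wt1 cultures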; details: S. cerevisiae wt1 strain (SPY 50644) growth inhibition, hits give high values
How it was run: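 The wt1 strain was treated with compounds, and growth was compared with vehicle-treated cultures to give inhibition.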

[3] = NCI Yeast Anticancer Drug Screen. Data for the mgt1 strain (AID 153); details: S. cerevisiae mgt1 mutant growth inhibition, hits give high values
How it was run: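 Vehicle-normalized growth inhibition is determined in mgt1 yeast, a strain selected for a defined alteration in DNA repair or cell cycle control.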

[4] = NCI Yeast Anticancer Drug Screen. Data for the rad50 strain (AID 155);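 note: 0% = growth of vehicle-only cultures of the same strain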; details: S. cerevisiae rad50 strain growth inhibition, hits give high values
How it was run: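 Cells are treated with compound, grown, and their growth is then scored against vehicle-only cultures of the same repair-deficient yeast strain.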

[5] = NCI Yeast Anticancer Drug Screen. Data for the mec2-1 strain (AID 157); details: S. cerevisiae mec2-1 strain, hits give high values
How it was run: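 Mutant yeast (mec2-1) grown with compound; growth inhibition relative to vehicle control reported.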

[6] = NCI Yeast Anticancer Drug Screen. Data for the rad14 strain (AID 159);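 note: 0% = growth of vehicle-treated control cultures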; details: S. cerevisiae rad14 strain growth inhibition, hits give high values
How it was run: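 Readout: yeast growth inhibition, referenced to vehicle-only cultures. Strain bears a defined alteration in DNA damage repair.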

[7] = NCI Yeast Anticancer Drug Screen. Data for the sgs1 mgt1 strain (AID 161);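 note: 0% = growth of cultures given vehicle only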; details: S. cerevisiae sgs1 mgt1 strain, hits give high values
How it was run: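 Percent growth inhibition was derived by comparing compound-exposed mutant yeast with vehicle-exposed cultures. The strain carries alterations in DNA damage repair.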

[8] = NCI Yeast Anticancer Drug Screen. Data for the CLN2oe strain (AID 163);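 note: 0% = growth of vehicle-only control cultures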; details: S. cerevisiae CLN2oe strain, hits give high values
How it was run: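 Compounds are applied to yeast harbouring a defined cell-cycle control change; reduced growth compared with vehicle-treated controls gives the value.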

[9] = NCI Yeast Anticancer Drug Screen. Data for the bub3 strain (AID 167); details: S. cerevisiae bub3 mutant strain, hits give high values
How it was run: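 Part of a panel of yeast mutants defective in DNA damage repair or cell cycle regulation. Each strain is grown with compound, and inhibition is calculated relative to solvent-treated cultures.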

[10] = NCI Yeast Anticancer Drug Screen. Data for the wt2 strain (AID 169);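 note: 0% = growth of vehicle-treated yeast cultures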; details: S. cerevisiae wt2 strain growth inhibition, hits give high values
How it was run: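 Against vehicle-treated controls, the growth of yeast exposed to each compound was compared, and the inhibition was recorded.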

[11] = NCI Yeast Anticancer Drug Screen. Data for the mlh1 strain (AID 171);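 note: 0% = growth of vehicle-treated control cultures of the same strain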; details: S. cerevisiae mlh1 strain growth inhibition, hits give high values
How it was run: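 Measured: yeast growth. Reference: vehicle-treated controls. Organism: strain with a defined alteration affecting DNA damage repair or cell cycle control, treated with compound.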

[12] = NCI Yeast Anticancer Drug Screen. Data for the sgs1 strain (AID 173);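 note: 0% = growth of vehicle-only control cultures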; details: S. cerevisiae sgs1 mutant, hits give high values
How it was run: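 Each compound was added to cultures of the altered yeast strain. Growth was recorded, and inhibition was derived by comparison with vehicle controls.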

[13] = NCI Yeast Anticancer Drug Screen. Data for the mlh1 rad18 strain (AID 175); details: S. cerevisiae mlh1 rad18 strain growth inhibition, hits give high values
How it was run: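 Genetically defined yeast (DNA repair-deficient) exposed to compounds; growth inhibition determined relative to vehicle.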

[14] = NCI Yeast Anticancer Drug Screen. Data for the rad18 strain (AID 177); details: S. cerevisiae rad18 mutant growth inhibition, hits give high values
How it was run: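 Vehicle-treated cultures served as the baseline for scoring compound-induced growth inhibition in DNA-repair-mutant yeast.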

[15] = NCI Yeast Anticancer Drug Screen. Data for the cln2 rad14 strain (AID 165);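 note: 0% = growth equal to vehicle treated cultures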; details: S. cerevisiae cln2 rad14 strain, hits give high values
How it was run: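 Readout is yeast growth inhibition versus vehicle-treated controls, using a strain with cln2 and rad14 alterations exposed to compound.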

[16] = at 5.0 µM (retest, dose inferred, filed as 0.5)
[17] = at 50.0 µM (retest, dose inferred, filed as 5.0)

Measured: growth inhibition

CCc1ccc(NS(=O)(=O)c2ccccc2)c([N+](=O)[O-])c1
active: [1]; at 100.0 µM 76% | [3]; at 100.0 µM 74% | [4]; at 100.0 µM 72% | [5]; at 100.0 µM 81% | [6]; at 100.0 µM 82% | [7]; at 50.0 µM 70.7% | [8]; at 100.0 µM 73% | [10]; at 100.0 µM 78% | [11]; at 100.0 µM 71% | [12]; at 100.0 µM 90% | [13]; at 50.0 µM 78% | [14]; at 100.0 µM 87%
inactive: [1]; at 1.2 µM 2% | [1]; at 3.7 µM 2% | [1]; at 11.0 µM 11% | [1]; at 33.0 µM 30% | [2]; at 1.2 µM 1% | [2]; at 3.7 µM 6% | [2]; at 11.0 µM 2% | [2]; at 33.0 µM 5% | [2]; at 100.0 µM 46% | [3]; at 1.2 µM 0% | [3]; at 3.7 µM 0% | [3]; at 11.0 µM 3% | [3]; at 33.0 µM 22% | [4]; at 1.2 µM 3% | [4]; at 3.7 µM 5% | [4]; [16] 2% | [4]; at 11.0 µM 5% | [4]; at 33.0 µM 22% | [4]; [17] 39% | [4]; at 50.0 µM 37.2% | [5]; at 1.2 µM 1% | [5]; at 3.7 µM 8% | [5]; [16] 6% | [5]; at 11.0 µM 14% | [5]; at 33.0 µM 27% | [5]; [17] 39% | [5]; at 50.0 µM 55% | [6]; at 1.2 µM 2% | [6]; at 3.7 µM 5% | [6]; at 11.0 µM 6% | [6]; at 33.0 µM 11% | [7]; [16] 8% | [7]; [17] 54% | [8]; at 1.2 µM -2% | [8]; at 3.7 µM -2% | [8]; at 11.0 µM 3% | [8]; at 33.0 µM 17% | [9]; at 1.2 µM -3% | [9]; at 3.7 µM 4% | [9]; [16] -3% | [9]; at 11.0 µM 7% | [9]; at 33.0 µM 28% | [9]; [17] 36% | [9]; at 50.0 µM 53.6% | [9]; at 100.0 µM 67% | [10]; at 1.2 µM -1% | [10]; at 3.7 µM 3% | [10]; at 11.0 µM 3% | [10]; at 33.0 µM 27% | [11]; at 1.2 µM 0% | [11]; at 3.7 µM 3% | [11]; at 11.0 µM 7% | [11]; at 33.0 µM 31% | [12]; at 1.2 µM 2% | [12]; at 3.7 µM 5% | [12]; at 11.0 µM 15% | [12]; at 33.0 µM 44% | [13]; [16] 1% | [13]; [17] 61% | [14]; at 1.2 µM 2% | [14]; at 3.7 µM 6% | [14]; at 11.0 µM 15% | [14]; at 33.0 µM 43%

CNC(=O)OCc1c(COC(=O)NC)c(-c2ccc(-c3ccccc3)cc2)n(C)c1C
active: [4]; [17] 85% | [4]; at 100.0 µM 70% | [6]; at 100.0 µM 75%
inactive: [1]; at 1.2 µM -36% | [1]; at 3.7 µM -41% | [1]; at 11.0 µM -27% | [1]; at 33.0 µM 26% | [1]; at 100.0 µM 68% | [2]; at 1.2 µM -7% | [2]; at 3.7 µM -16% | [2]; at 11.0 µM -12% | [2]; at 33.0 µM 10% | [2]; at 100.0 µM 23% | [3]; at 1.2 µM -11% | [3]; at 3.7 µM -5% | [3]; at 11.0 µM -6% | [3]; at 33.0 µM 2% | [3]; at 100.0 µM 10% | [4]; at 1.2 µM -46% | [4]; at 3.7 µM -15% | [4]; [16] 25% | [4]; at 11.0 µM -26% | [4]; at 33.0 µM 16% | [4]; at 50.0 µM 64% | [5]; at 1.2 µM -17% | [5]; at 3.7 µM -18% | [5]; [16] 16% | [5]; at 11.0 µM 3% | [5]; at 33.0 µM -8% | [5]; [17] 46% | [5]; at 50.0 µM 13.4% | [5]; at 100.0 µM 1% | [6]; at 1.2 µM -13% | [6]; at 3.7 µM -13% | [6]; at 11.0 µM -21% | [6]; at 33.0 µM 13% | [7]; [16] -5% | [7]; [17] 25% | [7]; at 50.0 µM -2.7% | [8]; at 1.2 µM -29% | [8]; at 3.7 µM -2% | [8]; at 11.0 µM -20% | [8]; at 33.0 µM -5% | [8]; at 100.0 µM -9% | [15]; [16] 24% | [15]; [17] 56% | [15]; at 50.0 µM -6.8% | [9]; at 1.2 µM -10% | [9]; at 3.7 µM -15% | [9]; [16] -8% | [9]; at 11.0 µM -15% | [9]; at 33.0 µM 0% | [9]; [17] 23% | [9]; at 50.0 µM -13.5% | [9]; at 100.0 µM -1% | [10]; at 1.2 µM -30% | [10]; at 3.7 µM -29% | [10]; at 11.0 µM -15% | [10]; at 33.0 µM -27% | [10]; at 100.0 µM 23%
